Screen size: about 290,000 compounds; about 2,100 (0.72%) were called active. Another 4% or so got no clear call; they are omitted. The call rests on the fitted dose curve; in most records, active means well fitted inhibition curve with a large enough effect; inconclusive means small, poorly fitted or top-dose-only effect, or effect the other way; inactive means flat fitted curve, though single readings scatter. Shown is part of a subset that was picked to be rich in actives.
molecular target: Fructose-bisphosphate aldolase, Giardia intestinalis (strain ATCC 50803 / WB clone C6) (UniProt A8B2U2); test: qHTS Assay for Inhibitors of Fructose-1,6-bisphosphate Aldolase from Giardia Lamblia
Sequence (A8B2U2 whole entry, looked up, natural form): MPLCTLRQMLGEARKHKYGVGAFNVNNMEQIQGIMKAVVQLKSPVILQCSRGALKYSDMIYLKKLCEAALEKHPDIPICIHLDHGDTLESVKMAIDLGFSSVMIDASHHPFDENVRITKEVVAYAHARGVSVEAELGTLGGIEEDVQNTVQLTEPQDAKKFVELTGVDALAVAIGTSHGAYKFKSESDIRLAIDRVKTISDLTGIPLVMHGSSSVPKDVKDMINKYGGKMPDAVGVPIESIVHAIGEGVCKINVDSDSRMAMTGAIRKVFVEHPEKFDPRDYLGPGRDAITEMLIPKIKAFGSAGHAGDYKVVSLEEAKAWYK

SMILES	outcome
N.N.[Cl][Pt][Cl]	active

Reference: the GenesisPotency data set
